The entries come from a sample that favours hits as a whole.
RECQ1 inh – RECQ1 (human) helicase inhibition | P46063 | RECQ1 DNA unwinding, red fluorescence kinetic read | Potency, µM (doses to about 57.3 µM), for the others: at the top dose activity, negative = inhibition, hits mostly inhibitors | actives 0.54% (n = 240,000);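 further: plate controls were vehicle for no effect and no enzyme for full effect; nearly all actives have a fitted effect of over 30% in size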
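50 nM RECQ1T1 preincubated 15 min with compound in Tris pH 8.0 buffer with MgCl2, DTT, Tween-20 and 2.5 ug/ml poly(dI-dC); started with 200 nM TAMRA/BHQ-2 forked duplex and 2 mM ATP. Unwinding read as fluorescence (525/598 nm), two reads 2 h apart.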
JMJD2E inh – inhibitors of human JMJD2E histone demethylase. B2RXH2. actives 1.6% (n = 230,000). JMJD2E catalytic domain, FDH-coupled NADH fluorescence (FDH is formaldehyde dehydrogenase). Potency, µM (series often up to 57.1 µM), without a hit: at the highest dose activity change, negative = inhibition, usual class: inhibitors; active means well fitted inhibition curve with a large enough effect, not every such curve was filed as active; inconclusive means small, poorly fitted or top-dose-only effect, or another doubt; inactive means no such curve, though single readings can be large or run the other way;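 further: 0% = wells with enzyme and -100% = buffer wells without enzyme; nearly all actives have a fitted effect of over 50% in size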
Target sequence (B2RXH2 1-337 limits assumed): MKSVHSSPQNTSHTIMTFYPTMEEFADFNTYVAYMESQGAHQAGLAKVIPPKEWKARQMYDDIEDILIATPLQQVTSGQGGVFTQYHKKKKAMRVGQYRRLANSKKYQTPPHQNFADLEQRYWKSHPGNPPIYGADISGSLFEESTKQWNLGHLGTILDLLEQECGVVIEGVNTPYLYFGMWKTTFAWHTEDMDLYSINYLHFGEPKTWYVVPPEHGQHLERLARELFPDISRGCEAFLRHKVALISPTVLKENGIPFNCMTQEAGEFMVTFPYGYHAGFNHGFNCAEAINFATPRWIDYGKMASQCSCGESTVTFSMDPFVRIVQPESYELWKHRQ
L3MBTL1 block – blocks human L3MBTL1; Q9Y468; Potency, µM (top dose mostly 57.1 µM), inactives show at the highest dose activity, negative = inhibition, most hits filed as inhibitors; actives 0.66% (n = 230,000); AID 485360; AlphaScreen L3MBTL1–H3K9me1 peptide binding; further: nearly all actives have a fitted effect of over 60% in size
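Displacement of a biotinylated histone H3(1-15) peptide monomethylated at Lys9 (75 nM) from L3MBTL1 (50 nM) was measured by AlphaScreen after a 30 min room-temperature compound incubation; cefsulodin titration served as intraplate control.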
BLM helicase inh – blocks DNA unwinding by human BLM helicase | actives 0.2% (n = 350,000) | Potency, µM (top dose mostly 56.1 µM), inactives show at the highest dose activity change, negative = inhibition, usual class: inhibitors | recombinant BLM DNA unwinding, fluorescence dequenching | P54132;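 further: plate controls were vehicle for no effect and no enzyme for full effect; nearly all actives have a fitted effect of over 35% in size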
APE1 inh – APE1 (human) endonuclease inhibition | actives 0.35% (n = 350,000) | P27695 | Potency, µM (doses to about 65.8 µM), inactives show at the highest dose activity change, negative = inhibition, usual class: inhibitors | recombinant APE1, TAMRA/BHQ-2 abasic DNA cleavage fluorescence;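 further: plate controls were vehicle for no effect and reference inhibitor for full effect; nearly all actives have a fitted effect of over 55% in size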
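Enzyme (0.75 nM final) and test compound are incubated 15 min at room temperature before adding 50 nM quenched THF abasic-site duplex. Cleavage dequenches TAMRA, followed at 525/598 nm over three reads one minute apart.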
Starred values were filed as active, the others as inactive; i = inactive; ? = inconclusive; . = not tested or not shown; [ ] = dose if it differs, or a comment. Unless noted, the call rests on the fitted dose curve; in most records, active means well fitted curve in the direction sought with a large enough effect; inconclusive means small, poorly fitted or top-dose-only effect, or another doubt; inactive means no such curve, though single readings can be large; an effect the other way counts as inactive or inconclusive. Unless noted, on the % scale 0 is the no-effect control and ±100 the full control effect; potency means the concentration at half of the fitted maximal effect.

SMILES | RECQ1 inh | JMJD2E inh | L3MBTL1 block | BLM helicase inh | APE1 inh
C/C(=N\OCC(=O)N/N=C/c1ccccc1O)c1cccs1 | -12% | 22µM* | . | -4% | -1%
CN(C)c1ccc(NC(=O)CC(NCc2ccccn2)C(=O)O)cc1 (centres undefined) | i | 4% | 13µM* | 1% | -2%
CN1C2CCC1/C(=C/c1cccn1C)C(=O)/C2=C\c1cccn1C | -8% | -3% | 4.5µM* | -10% | -3%
Cc1ccc2nc(N3C(=O)C(O)=C(C(=O)c4ccc(C)o4)C3c3ccco3)sc2c1 (centres undefined) | . | . | ? | . | -4%
O=C(N/N=C1/C(=O)c2cccc3cccc1c23)c1ccc(Cl)cc1 | i | 0% | . | 10µM* | 0%
O=C1N=C(N2CCCC2C(=O)O)S/C1=C\c1ccco1 (centres undefined) | -2% | 22µM* | . | 2% | ?
CC(C)(C)C(=O)Cn1ncc(Cl)c(Cl)c1=O | -1% | -3% | 30% | -4% | 0%
COc1cc(CNCc2ccccc2)ccc1OCC(O)c1ccccc1 (centres undefined) | . | . | . | -2% | -9%
CCC1=Nc2cc(C(=O)NCCc3ccc(OC)c(OC)c3)ccc2Sc2ccccc21 | . | . | . | -7% | .
Cc1ccccc1N1CCN(S(=O)(=O)c2nnc(NC(=O)c3ccc(F)cc3)s2)CC1 | . | . | . | -1% | 37%
CSC1=N/C(=C\c2ccc(C)o2)C(=O)S1 | 5% | -1% | 28µM* | -4% | 3%
CC(=O)NC(c1ccc(C)cc1)c1cc([N+](=O)[O-])c2cccnc2c1O (centres undefined) | i | ? | 5µM* | -10% | -2%
Cc1ccccc1OCC(=O)Nc1nnc(SCc2cc(=O)n3cccc(C)c3n2)s1 | . | . | . | 0% | .
Nc1ncc(O)c(N)n1 | -14% | . | . | 7% | -3%
Cc1nn(-c2ccccc2)c(C)c1/C=N/NC(=O)c1ccccc1O | . | . | . | -2% | 1%
CCOc1ccc2nc(N=NC3=C(O)CC(C)(C)CC3=O)sc2c1 | -6% | 22µM* | . | 0% | -22%
Cc1oc(=O)c(NC(=O)c2ccc(Cl)cc2)cc1C(=O)c1ccccc1 | -7% | ? | 11% | 5% | -1%
CC(=O)NCCc1ccc(O)c(O)c1 | -10% | 18µM* | . | . | 25%
S=C([S-])NCCNC(=S)[S-].[Zn+2] | 32µM* | . | . | . | 16µM*
COc1ccc(OCC2CNC(=O)O2)cc1 (centres undefined) | 7% | -4% | -16% | -1% | 8%
Cc1ccc(C)c(OCCn2c(C3CC(=O)N(Cc4ccc(F)cc4)C3)nc3ccccc32)c1 (centres undefined) | . | . | . | -3% | .
Nc1nnc(-c2cccc3ccccc23)o1 | . | . | . | . | -3%
O=C(N/N=C/c1ccccc1O)C1SCCCS1 | -4% | 28µM* | -25% | 0% | 0%
Cc1nnc(N/N=C/c2ccco2)n1N | i | 28µM* | . | -3% | 8%
NC(=S)N/N=C/c1cccc(O)c1O | -10% | 35µM* | 28µM* | 1% | ?
O=[N+]([O-])c1cc(Cl)c2cccnc2c1O | i | 13µM* | 32µM* | 1% | -12%
Cc1[nH][nH]c(=O)c1C(c1ccc(-c2cccc(Cl)c2)o1)c1c(C)[nH][nH]c1=O | 11% | ? | . | ? | 11%

Bioassay records: PubChem BioAssay, National Center for Advancing Translational Sciences (NCATS)
